# Assay results: ChEMBL document CHEMBL3433997, “St. Jude Leishmania screening dataset” (2016)
# Columns and labels:
# Assay type in all cases: functional
# [1] = target: Solute carrier family 2, facilitated glucose transporter member 1 (Homo sapiens) (UniProt P11166); assay: ST_JUDE_LEISH: Cytotoxicity at 2uM final concentration against transgenic Leishmania Mexicana promastigotes LmGLUT1 that are glucose transport deficient and complemented with the human glucose transporter GLUT1. Activity is measured by DNA content using SYBR green in vitro
# Solute carrier family 2, facilitated glucose transporter member 1 (Homo sapiens), sequence (P11166 whole entry): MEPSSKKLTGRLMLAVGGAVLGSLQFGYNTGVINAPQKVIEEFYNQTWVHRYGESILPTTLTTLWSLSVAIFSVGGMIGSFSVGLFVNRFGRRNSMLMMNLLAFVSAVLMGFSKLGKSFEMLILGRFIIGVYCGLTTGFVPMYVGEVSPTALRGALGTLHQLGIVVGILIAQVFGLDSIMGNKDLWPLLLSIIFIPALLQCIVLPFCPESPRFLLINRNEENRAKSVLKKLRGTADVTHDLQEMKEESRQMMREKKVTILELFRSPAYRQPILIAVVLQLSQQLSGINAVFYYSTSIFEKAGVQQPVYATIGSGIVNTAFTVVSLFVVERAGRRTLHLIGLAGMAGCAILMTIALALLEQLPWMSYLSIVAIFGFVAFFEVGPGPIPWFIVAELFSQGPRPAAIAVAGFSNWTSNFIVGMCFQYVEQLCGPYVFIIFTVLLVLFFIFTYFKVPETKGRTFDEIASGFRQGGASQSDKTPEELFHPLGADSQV
# [2] = target: Hexose transporter 1 (Plasmodium falciparum) (UniProt O97467); assay: ST_JUDE_LEISH: Cytotoxicity at 2uM final concentration against transgenic Leishmania Mexicana promastigotes LmPfHT that are glucose transport deficient and complemented with the Plasmodium falciparum hexose transporter. Activity is measured by DNA content using SYBR green in vitro
# [3] = target: Glucose transporter (Leishmania mexicana) (UniProt O61059); assay: ST_JUDE_LEISH: Cytotoxicity at 2uM final concentration against transgenic Leishmania Mexicana promastigotes LmGT2 that are glucose transport deficient and complemented with the L. Mexicana glucose transporter 2. Activity is measured by DNA content using SYBR green in vitro
SMILES,inhibition [1],inhibition [2],inhibition [3]
CCNc1cc(C(=O)N[C@@H](Cc2ccccc2)[C@H](O)CNCc2cc(OC)cc(OC)c2)cc(N2CCCS2(=O)=O)c1,1.6%,2.17%,-0.47%
CCCCCCOc1ccc(C(=O)NCCCC2CCCN(CCCCCNC(=O)C=Cc3ccc(Cl)c(Cl)c3)C2)cc1 (stereo unspecified),-0.52%,0.51%,1.31%
OCCCCCCNc1nc(NCc2ccccc2-c2ccc(C(F)(F)F)cc2)nc(N2CCNCC2)n1,1.31%,-1.2%,0.81%
CN1CCN(S(=O)(=O)c2ccc3nccc(Nc4ccc(Oc5ccccc5)cc4)c3c2)CC1,-3.11%,-1.4%,-1.4%
COc1ccc2ncc(F)c(NC(=O)C3CCC(NCc4cc5cc(F)cc(F)c5[nH]4)CC3)c2n1 (stereo unspecified),68.5%,78.5%,82.5%
COc1cc2c(cc1N1CC(C)NC(C)C1)N(C(=O)c1ccc(-c3ccc(-c4ncc[nH]4)cc3C)cc1)CC2 (stereo unspecified),2.21%,1.1%,3.39%
COc1ccc2c(Nc3ccc(N4CCN(C)CC4)cc3)cc(C)nc2c1,9.36%,6.21%,4.55%
COc1cc2c(cc1C(F)(F)F)N(C(=O)Nc1cccc(-c3ccc(CN(C)C)cc3)c1)CC2,22.1%,10.2%,44%
O=C(NCc1ccc(F)cc1)c1ccc(N2CCN(c3ccncc3)CC2)cn1,2.68%,-0.85%,1.79%
Nc1ncc(Cc2ccc3c(ccc4ccccc43)c2)c(N)n1,14.2%,12.7%,11.9%
Cc1cc(=NN=Cc2ccccc2Cl)c2ccc(F)cc2[nH]1,6.47%,6.14%,3.93%
CN1CCN(c2ccc3[nH]c(-c4ccc(Cc5cc(Cl)ccc5OCc5ccccc5)o4)nc3c2)CC1,1%,2.32%,2.2%
CN(C)c1ccc2nc(N)nc(N)c2c1Cl,3.29%,3.16%,3.5%
C[C@@H](CNc1ccnc(Nc2ccc3[nH]c(=O)[nH]c3c2)n1)c1ccccc1,-3.02%,-0.02%,-0.41%
Cc1cccc(-c2cccc(CNc3nc(NCCc4ccc(O)cc4)nc(N4CCNCC4)n3)c2)c1,2.88%,3.88%,2.83%
COc1ccc2[nH]ccc(=NN=Cc3cccc(F)c3)c2c1,1.01%,2.87%,0.07%

SMILES,inhibition [1],inhibition [2],inhibition [3]
O=C(Nc1cccc(-c2nn3ncccc3c2-c2ccnc(Nc3cccc(C(F)(F)F)c3)n2)c1)c1c(F)cccc1F,2.16%,3.08%,-0.92%
CN1CCN(CCCN(Cc2csc(-c3ccc(CNCc4ccccc4)cc3)n2)S(=O)(=O)c2ccccc2Cl)CC1,1.75%,0.37%,2.9%
CN(C)c1ccc(CN2CCC(CNC(=O)c3cc(-c4cccc(C(F)(F)F)c4)cs3)C2)cc1 (stereo unspecified),2.15%,1.34%,1.72%
COc1ccc(CNC(=O)c2cnc3c(O)cccc3c2Nc2cccc(NC(=O)c3ccc(Cl)c([N+](=O)[O-])c3)c2)cc1,0.79%,6.77%,4.02%
Cc1cccc(CCNC(=O)c2cc(Br)cc(N3CCN(c4ccncc4)CC3)c2)c1,0.72%,2.44%,1.78%
COC(=O)c1cccc(OCCNC2CCN(C[C@H](O)c3ccnc4ccc(OC)cc34)CC2)c1,0.73%,-0.34%,0.25%
CC(C)COc1ccc(Cl)cc1Cc1nc(-c2nc3cccc(CN4CCN(C)CC4)c3[nH]2)cs1,0.6%,0.77%,0.67%
COc1cccc(C(=O)Nc2ccc(Nc3nc(C)cc(N(C)C)n3)cc2)c1OC,2.81%,4.32%,1%
Nc1c2ccccc2nc2ccc(-c3ccccc3)cc12,18.4%,14.6%,13.1%
COc1ccc(Nc2nccc(-c3ccc4ccnc(NCCCCN)c4c3)n2)cc1,-0.78%,-1.84%,-4.14%
O=C(Nc1ccc(Cl)c(Cl)c1)C1CCC(=O)N1[C@@H](Cc1ccccc1)C(=O)NCCc1ccc(Cl)cc1 (stereo partly specified),0.51%,0.41%,1.43%
Cc1cccc2nc(-c3cccc(-c4ccc(C(=O)NCCc5ccc(O)c(=O)[nH]5)cc4)c3)[nH]c12,2.16%,1.89%,2.33%
CN(C)C(S)=NN=Cc1cccc(O)c1O,6.64%,6.87%,4.78%
Cc1nn(-c2ccnc3cc(Cl)ccc23)c(C)c1C(=O)NCc1cc(Cl)cc(Cl)c1,0.16%,-0.98%,1.27%
O=C(/C=C/c1ccc(Cl)cc1)NCCCCCN1CCCC(C(=O)Nc2cccc(Cl)c2)C1 (stereo unspecified),2.85%,2.1%,3.91%
CCOC(=O)c1c(NC(=O)c2ccccc2)sc2c(O)c(CNC3CCCCC3)ccc12,-1.14%,-0.58%,-0.44%
